# Experimental data as given in publication PMC5913336, “True equilibrium measurement of transcription factor-DNA binding affinities using automated polarization microscopy”.
# Molecular target: T1, GATAe (Drosophila melanogaster, UniProt Q9VF00 512-604)
# T1 sequence: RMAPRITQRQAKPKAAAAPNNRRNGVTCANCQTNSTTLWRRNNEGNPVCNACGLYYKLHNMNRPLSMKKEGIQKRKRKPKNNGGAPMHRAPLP
# Assay: FP; 33 mM phosphate pH 7.0, 90 mM NaCl, 0.01% Tween 20, 0.1 mM DTT, 0.5% agarose; room temperature
# Conditions: tags: N-GST (pGEX-6P-1, kept); dsDNA, one strand shown
Sequence,binding signal,Kd [nM]
CATGTTATCTCC,1.58 Kd / Kd of best base at the position,
CATGTTATCAAC,1.76 Kd / Kd of best base at the position,
CATGTTATCTGC,1.67 Kd / Kd of best base at the position,
CATGATATCTAC,2.32 Kd / Kd of best base at the position,
CATGTTATTTAC,15.3 Kd / Kd of best base at the position,
CACGTTATCTAC,1.57 Kd / Kd of best base at the position,
CATGTTATCGAC,2.3 Kd / Kd of best base at the position,
AATGTTATCTAC,1.68 Kd / Kd of best base at the position,
CATGTTAACTAC,9.8 Kd / Kd of best base at the position,
CATGTTATCCAC,3.95 Kd / Kd of best base at the position,
CATGTTATCTAA,1.53 Kd / Kd of best base at the position,
CATATTATCTAC,2.02 Kd / Kd of best base at the position,
CATGTTATCTAG,1.71 Kd / Kd of best base at the position,
CATGTAATCTAC,2.43 Kd / Kd of best base at the position,
CATGTTTTCTAC,35.6 Kd / Kd of best base at the position,
CCTGTTATCTAC,1.53 Kd / Kd of best base at the position,
GATGTTATCTAC,1.64 Kd / Kd of best base at the position,
CATGGTATCTAC,3.02 Kd / Kd of best base at the position,
CATGTTACCTAC,20.8 Kd / Kd of best base at the position,

Sequence,binding signal,Kd [nM]
TATGTTATCTAC,1.62 Kd / Kd of best base at the position,
CATGTTATCTAT,1.52 Kd / Kd of best base at the position,
CATGTTATGTAC,25.2 Kd / Kd of best base at the position,
CATGTGATCTAC,11.2 Kd / Kd of best base at the position,
CTTGTTATCTAC,1.46 Kd / Kd of best base at the position,
CATTTTATCTAC,1.94 Kd / Kd of best base at the position,
CATGTTATCTTC,1.72 Kd / Kd of best base at the position,
CATGCTATCTAC,2.34 Kd / Kd of best base at the position,
CAGGTTATCTAC,1.9 Kd / Kd of best base at the position,
CATGTTATCTAC,,~7.3
CATGTTGTCTAC,9.99 Kd / Kd of best base at the position,
CATGTTCTCTAC,42.3 Kd / Kd of best base at the position,
CAAGTTATCTAC,2.12 Kd / Kd of best base at the position,
CATCTTATCTAC,1.22 Kd / Kd of best base at the position,
CATGTCATCTAC,13.1 Kd / Kd of best base at the position,
CGTGTTATCTAC,1.55 Kd / Kd of best base at the position,
CATGTTAGCTAC,25.2 Kd / Kd of best base at the position,
CATGTTATATAC,17.7 Kd / Kd of best base at the position,
